Screens (PubChem)
HPGD block = blocks human HPGD enzyme activity | P15428 | purified HPGD, NADH fluorescence kinetic, PGE2 substrate | Potency, µM, hits mostly inhibitors | 4.3% of 150,000 active | AID 894; active means well fitted inhibition curve with a large enough effect, not every such curve was filed as active; inconclusive means small, poorly fitted or top-dose-only effect, or another doubt; inactive means no such curve, though single readings can be large or run the other way
Target sequence (P15428 whole entry, looked up): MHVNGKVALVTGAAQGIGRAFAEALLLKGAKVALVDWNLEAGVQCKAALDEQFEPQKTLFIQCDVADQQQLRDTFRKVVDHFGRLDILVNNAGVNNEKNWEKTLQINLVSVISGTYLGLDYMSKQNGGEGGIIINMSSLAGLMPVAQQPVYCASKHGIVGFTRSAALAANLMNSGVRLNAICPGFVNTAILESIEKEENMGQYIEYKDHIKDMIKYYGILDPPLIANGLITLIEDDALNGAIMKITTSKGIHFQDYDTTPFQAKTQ
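NADH formation kinetics: reaction with 30 uM PGE2 and 1 mM NAD+ (final), 20 nM enzyme, Tris-HCl pH 8 with Tween 20, after 15 min compound preincubation at room temperature. Fluorescence change, last versus first of five reads.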
ALDH1A1 block = ALDH1A1 (human) enzyme inhibition; P00352; Purified ALDH1A1, NADH fluorescence, propionaldehyde substrate; Potency, µM (highest dose often 75.3 µM), usual class: inhibitors; 7.3% of 220,000 active; AID 1030; active means well fitted inhibition curve with a large enough effect, not every such curve was filed as active; inconclusive means small, poorly fitted or top-dose-only effect, or another doubt; inactive means no such curve, though single readings can be large or run the other way
HTT ATP protect = protects HTT-Q103 PC12 cells, measured by ATP | 0.14% of 230,000 active | AID 1471 | Potency, µM (top dose mostly 56.4 µM), hits mostly activators | PC12 HTT-Q103 induced, cytoprotection, ATP luminescence, 40 h; further: nearly all actives have a fitted effect of over 45% in size
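Compounds were screened for protection of PC12 cells against cell death after tebufenozide induction (100 nM final) of mutant Huntingtin exon 1 (Q103) fused to GFP.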
HTT aggregate = inhibitors of mutant huntingtin aggregate formation in PC12 cells; PC12 HttQ103-GFP aggregates, Acumen cytometry, 40 h; Potency, µM (doses to about 46.1 µM), usual class: inhibitors; 1.1% of 220,000 active; further: nearly all actives have a fitted effect of over 60% in size
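Quantitative HTS on tebufenozide-induced (100 nM) PC12 cells stably expressing polyQ103 Huntingtin exon 1–GFP. Reduction of bright GFP aggregates, detected by laser scanning cytometry after lysis, identified actives across the titration.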
LMNA splice mod = modulators of lamin A splicing | HeLa LMNA splicing GFP/RFP minigene ratio, 48 h | Potency, µM (top dose mostly 46.1 µM), most hits filed as inhibitors | 0.01% of 200,000 active | AID 1487; active means well fitted inhibition curve with a large enough effect in the signal ratio, with a control signal flat, not every such curve was filed as active; inconclusive means small, poorly fitted or top-dose-only effect, or effect the other way, or a change in a side signal; the % refers to the signal ratio
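Read-out is the ratio of GFP to DsRed2 object intensity, acquired by 488 nm laser-scanning cytometry on HeLa lamin A-EGFP minigene reporter cells. Compound incubation 48 hrs at 37 °C in Opti-MEM with 2% FBS; DMSO 0.5% final.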
Numbers stand for hits; . = inactive; ? = inconclusive; / = not tested or not shown; [ ] = dose if it differs, or a comment. Most compounds without a hit are left out; they make up all but 8.8% or so of the library. Unless noted, the call rests on the fitted dose curve; in most records, active means well fitted curve in the direction sought with a large enough effect; inconclusive means small, poorly fitted or top-dose-only effect, or another doubt; inactive means no such curve, though single readings can be large; an effect the other way counts as inactive or inconclusive.

SMILES	HPGD block	ALDH1A1 block	HTT ATP protect	HTT aggregate	LMNA splice mod
CCCCn1c(CN(C)Cc2ccccc2)nc2c1c(=O)n(C)c(=O)n2C	.	.	.[10 µM]	20µM	?
COc1ccc(C(=O)c2coc3c2C(=O)C(=O)c2ccccc2-3)cc1	/	/	.[10 µM]	.[9.22 µM]	/
Cc1nnc(SCC(=O)NCc2ccco2)n1-c1ccc(F)cc1	.	25µM	.[10 µM]	.	.
COc1ccc(CN(C2CCCCC2C)S(=O)(=O)c2ccc(S(=O)(=O)N(C)C)cc2)cc1OC (configuration not stated)	.	3.5µM	.[10 µM]	.	?
COc1ccc(S(=O)(=O)Nc2cc(Cl)ccc2OC)cc1	.	.	.[10 µM]	.	?
O=C(NCc1cccs1)c1ccc(S(=O)(=O)N2CCCCC2)cc1	/	.	.	.	.
Cn1cnnc1SCC(=O)c1cc2ccccc2oc1=O	?	10µM	.[10 µM]	.	?
Cc1nc2scc(-c3cccs3)c2c(=O)n1CC(=O)O	.	.	.	.	.
S=C(NCC1CCCO1)Nc1ccc(Cl)c(Cl)c1 (configuration not stated)	/	.	.	.	?
CS(=O)(=O)Nc1ccc(N2CCCCC2)c(Cl)c1	7.1µM	.	.[10 µM]	.	.
CC(=O)Nc1cccc(-c2csc(NCc3ccco3)n2)c1	.	13µM	.	.	.
C/C(N)=C(/C#N)C(=O)CSc1nc(C2CCCCC2)n(-c2ccccc2)n1	.	31.6µM	.	.	.
O=C(CSc1nc2cc(Cl)ccc2s1)c1cc2ccccc2o1	?	28.2µM	.	.	.
Cc1nc(NS(=O)(=O)c2ccccc2)sc1C(C)(C)C	.	5µM	.[10 µM]	.	?
CC(C)(C)c1ccc(OCCCC(=O)N2CCOCC2)cc1	/	.	.[10 µM]	.[9.22 µM]	.
COc1ccc(Nc2ccccc2N)cc1	/	?	.	13µM	?
CC(=O)Nc1sc2c(c1C(c1cccc(Cl)c1)N1CCN(CCO)CC1)CCCC2 (configuration not stated)	/	.	.	.	/
O=C(Nc1sc2c(c1C(=O)O)CCC2)c1ccccc1	18µM	.	.	.	?
Cc1ccc(C(=O)N2CCCC(c3nc4c(nnn4Cc4ccccc4)c(=O)[nH]3)C2)cc1 (configuration not stated)	3.5µM	?	.[1.9 µM]	?	.
Cc1ccc(NC(=O)CN2CCN(S(=O)(=O)c3cccs3)CC2)cc1S(=O)(=O)N(C)C	/	?	/	.	/
C/C=C1/C2C=C(C)CC1(N)c1ccc(=O)[nH]c1C2 (configuration not stated)	.	.	?	/	/
O=C(/C=C/c1ccco1)OCc1nnc(-c2ccc(Cl)cc2)o1	/	25.1µM	.	.	?
Cc1ccc(CNS(=O)(=O)c2ccc(F)c(C(=O)Nc3ccc(C)c(F)c3)c2)cc1	/	/	/	/	.
Cc1cc(C)cc(-n2c(C)cc(/C=N/NC(=O)c3ccncc3)c2C)c1	/	?	.	.[9.22 µM]	.
CCCNC(=O)[C@H]1O[C@@H]1C(=O)N[C@H](C(=O)N1CCC[C@H]1C(=O)OC)[C@@H](C)CC	/	.	.	/	/
SMILES	HPGD block	ALDH1A1 block	HTT ATP protect	HTT aggregate	LMNA splice mod
O=C(NCCc1ccccc1)c1n[nH]c2ccccc12	/	?	.	.	/
COc1ccc(CC(=O)N/N=C(\C)CC(=O)NCc2ccco2)cc1OC	/	/	.[10 µM]	.[9.22 µM]	/
CCc1cccc(OCCN2CCCC2)c1	.	22.4µM	.[10 µM]	.	.
O=C(/C=C/c1cccc([N+](=O)[O-])c1)NC(=S)Nc1ccc(CN2CCOCC2)cc1	.	3.2µM	.[10 µM]	.	.
CCc1nc(SCC(=O)N2CCC(C)CC2)c2c(=O)n(C)c(=O)n(C)c2n1	.	11µM	.	.	.
O=C(N/N=C/c1cc(Cl)ccc1O)c1ccccc1Br	/	.	.	2.5µM	/
CC(=O)C(Cc1ccccc1)NC(=O)CN1CCN(Cc2ccccc2)CC1 (configuration not stated)	/	?	.[10 µM]	.	.
COc1ccc(OC)c2sc(N3CCc4ccccc4C3)nc12	/	?	.	.	.
O=C1CC(N2CCN(c3ccc(F)cc3)CC2)C(=O)N1c1ccc2c(c1)OCO2 (configuration not stated)	/	18.9µM	.	.	/
Cc1ccc(-c2nc(Nc3cccc(C)c3)sc2CC(=O)O)cc1	/	?	.[10 µM]	.[9.22 µM]	/
C=CCn1c(-c2csc3ccccc23)n[nH]c1=S	.	.	.	.	.
O=C(NCc1ccccc1)c1cc2nc(C3CC3)cc(C(F)(F)F)n2n1	.	.	.	.	.
O=C(NCc1cccnc1)c1ccc(Cl)cc1[N+](=O)[O-]	.	.	.[10 µM]	?	.
C=C(C)CSC1=C(C#N)C(c2ccsc2)CC(=O)N1 (configuration not stated)	.	16µM	.	.	.
CC(=O)Nc1c(O)nc(SCC(=O)Nc2cccc(C)c2)[nH]c1=O	.	.	.[10 µM]	?	.
CCCn1c(CN(C)Cc2ccccc2)nc2c1c(=O)n(C)c(=O)n2C	.	.	.[10 µM]	22µM	?
COC(=O)C1Sc2[nH]c(=O)sc2C2c3ccccc3OC(=O)C12 (configuration not stated)	.	?	.	.	.
Cc1ccc(NC(=O)Nc2ccnc(-c3cccnc3)n2)cc1	/	.	3.5µM	?	/
CCN(CC)S(=O)(=O)c1cccc(NC(=O)c2cc3ccccc3o2)c1	.	22.4µM	.	.	?
Cc1onc(-c2ccccc2)c1-c1ccnn1S(=O)(=O)c1ccc(Cl)cc1	/	7.9µM	.[10 µM]	.[9.22 µM]	/
CC(C(=O)O)c1ccc2c(c1)[nH]c1ccc(Cl)cc12 (configuration not stated)	.	.	0.35µM	.	.
Cc1cccc(CNc2nc(-c3ccccc3CN(C)C)nc3ccccc23)c1	.	.	.	/	?
CCCCC(=O)NCc1ccc(Cl)cc1	14µM	.	.[0.074 µM]	.	.
CC(=O)NC(=S)Nc1cccc2ccc(C)nc12	/	/	.[10 µM]	.[9.22 µM]	/
COc1cc(/C=N/NC(=O)c2ccc(F)cc2)ccc1OC(=O)c1ccco1	.	.	/	.	.
Cc1ccc(C)c(N2C(=O)CC(N3CCN(Cc4ccc5c(c4)OCO5)CC3)C2=O)c1 (configuration not stated)	.	?	.[10 µM]	.	.
O=S(Cc1cc(Sc2ccccc2)nc(-c2ccccc2)n1)c1ccccc1 (configuration not stated)	.	.	.	?	?
Cc1ccc2nc(SCC(=O)NCc3ccco3)c(C#N)cc2c1	7.94µM	.	.[10 µM]	.	.
COc1cccc(C2=NOC(C(=O)Nc3cccnc3Cl)C2)c1 (configuration not stated)	/	.	?	.	?
